Experimental data as given in PubChem BioAssay (Tox21).
Results filed as inconclusive are left out. Activity calls are given as the source filed them. Unless noted, calls follow the shape of the dose curve; as a rule, active = well fitted curve in the direction sought with a large enough effect in the repeat runs; inconclusive = weak or mixed curves; inactive = no such curve, though single readings can be large; an effect the other way counts as inactive or inconclusive.

What was measured:
[1] = target: Progesterone receptor (Homo sapiens) (UniProt P06401); test: qHTS assay to identify small molecule antagonists of the progesterone receptor (PR) signaling pathway (AID 1346795; active = well fitted inhibition curve with a large enough effect in the signal ratio in the repeat runs, not every such curve was filed as active; the % refers to the signal ratio; also: potency is read from the fitted curve at half-maximal effect; as to activity change, negative = inhibition: % is scaled to controls: 0 for no effect and ±100 for the full control effect)
Chain of Progesterone receptor (Homo sapiens) (P06401 whole entry, looked up): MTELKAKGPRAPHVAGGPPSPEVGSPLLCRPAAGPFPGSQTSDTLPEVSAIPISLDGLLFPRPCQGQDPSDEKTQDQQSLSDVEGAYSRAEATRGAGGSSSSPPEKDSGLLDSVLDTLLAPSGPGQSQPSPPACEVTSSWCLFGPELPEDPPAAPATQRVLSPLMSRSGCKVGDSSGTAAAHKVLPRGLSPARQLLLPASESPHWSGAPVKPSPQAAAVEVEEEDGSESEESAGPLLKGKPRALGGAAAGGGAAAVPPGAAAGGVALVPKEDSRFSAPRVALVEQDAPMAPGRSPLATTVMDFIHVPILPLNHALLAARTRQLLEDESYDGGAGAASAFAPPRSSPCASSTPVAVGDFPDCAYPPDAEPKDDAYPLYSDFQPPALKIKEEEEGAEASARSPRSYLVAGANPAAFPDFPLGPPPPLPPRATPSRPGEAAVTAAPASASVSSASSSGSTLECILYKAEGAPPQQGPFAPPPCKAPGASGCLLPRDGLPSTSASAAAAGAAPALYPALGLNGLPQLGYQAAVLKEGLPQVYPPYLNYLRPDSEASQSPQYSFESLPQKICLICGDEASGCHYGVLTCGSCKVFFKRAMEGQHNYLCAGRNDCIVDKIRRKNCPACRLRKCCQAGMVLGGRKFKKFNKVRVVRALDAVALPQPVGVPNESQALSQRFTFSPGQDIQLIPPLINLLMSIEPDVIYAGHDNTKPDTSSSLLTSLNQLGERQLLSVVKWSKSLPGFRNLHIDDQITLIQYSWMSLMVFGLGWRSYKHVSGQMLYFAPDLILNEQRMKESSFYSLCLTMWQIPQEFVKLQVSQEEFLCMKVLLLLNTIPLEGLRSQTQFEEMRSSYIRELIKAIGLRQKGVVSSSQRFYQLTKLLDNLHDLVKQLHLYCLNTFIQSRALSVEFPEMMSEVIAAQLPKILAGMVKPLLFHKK
Procedure, shortened: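 Antagonist mode with agonist R5020 at 1 nM final and 16 hr incubation at 37C. Reporter was beta-lactamase driven by UAS in HEK293T (PR-UAS-bla), 2% charcoal-stripped serum; signal from LiveBLAzer FRET substrate, 2 hr at room temperature.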

[2] = qHTS assay to identify small molecule antagonists of the progesterone receptor (PR) signaling pathway - cell viability counter screen (AID 1346798); also: series mostly up to about 92 µM; % is scaled to controls: 0 for no effect and ±100 for the full control effect; nearly all actives have a fitted effect of over 50% in size
Procedure, shortened: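 Cytotoxicity read as CellTiter-Glo luminescence (30 min, room temperature) in the same wells as the beta-lactamase readout. HEK293T PR-UAS-bla cells in charcoal-stripped 2% FBS received compound and R5020, then 16 h at 37C, 5% CO2.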

[3] = qHTS assay to identify small molecule antagonists of the TGF-beta/Smad signaling pathway - cell viability counter screen (AID 1346824); also: % is scaled to controls: 0 for no effect and ±100 for the full control effect; nearly all actives have a fitted effect of over 50% in size
Procedure, shortened: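 SBE-bla HEK 293T cells were plated overnight at 37 C, then given compounds in DMSO plus TGF-beta1 (added as 0.25 ng/mL solution) for 5 hr. After the bla read, CellTiter-Glo was added to the same wells and luminescence read after 30 min at room temperature.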

[4] = qHTS assay to identify small molecule agonists of the TGF-beta/Smad signaling pathway - cell viability counter screen (AID 1346829); also: top concentration of the series differs between compounds; % is scaled to controls: 0 for no effect and ±100 for the full control effect; nearly all actives have a fitted effect of over 45% in size
Procedure, shortened: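 Here the cytotoxicity of library compounds is measured in SBE-bla HEK 293T cells treated for 5 hr, using CellTiter-Glo added to wells already read for the beta-lactamase reporter.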

[5] = qHTS assay to identify small molecule agonists of the TGF-beta/Smad signaling pathway (AID 1346859; active = well fitted activation curve with a large enough effect in the signal ratio in the repeat runs, not every such curve was filed as active; the % refers to the signal ratio; also: potency is read from the fitted curve at half-maximal effect; as to activation: series mostly up to about 77 µM; % is scaled to controls: 0 for no effect and ±100 for the full control effect)
Procedure, shortened: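 Fluorescence (ex 405 nm; em 460 and 530 nm) was read 2 h after LiveBLAzer FRET substrate at RT. The preceding compound treatment of overnight-plated SBE-bla HEK293T cells lasted 5 h at 37 C.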

[6] = target: Thyrotropin-releasing hormone receptor (Homo sapiens) (UniProt P34981); test: qHTS assay to identify small molecule antagonists of the thyrotropin-releasing hormone receptor (TRHR) signaling pathway (AID 1346877; active = well fitted inhibition curve with a large enough effect in the repeat runs, not every such curve was filed as active; also: series mostly up to about 51 µM; % is scaled to controls: 0 for no effect and ±100 for the full control effect)
Chain of Thyrotropin-releasing hormone receptor (Homo sapiens) (P34981 whole entry, looked up): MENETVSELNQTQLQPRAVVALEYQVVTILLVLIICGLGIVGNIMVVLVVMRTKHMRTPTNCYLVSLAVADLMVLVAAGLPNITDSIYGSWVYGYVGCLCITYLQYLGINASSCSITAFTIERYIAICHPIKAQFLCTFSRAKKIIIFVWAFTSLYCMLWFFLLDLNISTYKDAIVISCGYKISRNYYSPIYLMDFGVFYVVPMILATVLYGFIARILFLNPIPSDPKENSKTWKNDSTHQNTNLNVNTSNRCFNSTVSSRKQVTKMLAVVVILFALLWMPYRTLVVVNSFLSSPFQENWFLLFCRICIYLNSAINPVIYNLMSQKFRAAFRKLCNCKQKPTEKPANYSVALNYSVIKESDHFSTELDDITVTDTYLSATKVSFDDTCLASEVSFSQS
Procedure, shortened: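 TRHR-expressing HEK293 cells loaded with calcium dye for 2 h at 37 C; compounds pre-incubated 5 min at room temperature before TRH challenge at 1 nM final. Intracellular calcium fluorescence read kinetically for 3 min; 15 concentrations in triplicate.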

[7] = target: Thyrotropin-releasing hormone receptor (Homo sapiens) (UniProt P34981); test: qHTS assay to identify small molecule agonists of the thyrotropin-releasing hormone receptor (TRHR) signaling pathway (AID 1346891; calls by dose curve; also: series mostly up to about 58 µM; % is scaled to controls: 0 for no effect and ±100 for the full control effect)
Procedure, shortened: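 Agonist-mode intracellular calcium readout: kinetic fluorescence over 3 min at 1 s intervals after compound addition to TRHR-HEK293 cells (18 h seeded, 2 h dye-loaded at 37 C). Fifteen concentrations, triplicates.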

[8] = Caspase-3/7 induction in HepG2 cells by small molecules, qHTS assay (AID 1346978); also: % is scaled to controls: 0 for no effect and ±100 for the full control effect; nearly all actives have a fitted effect of over 15% in size
Procedure, shortened: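 Wild-type HepG2 cells (2,000/well) were settled 5 h at 37 C, 5% CO2, then exposed to compounds in DMSO for 17 h. Caspase-3/7 activity was read by luminescence 30 min after adding Caspase-Glo 3/7 reagent at room temperature.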

[9] = Caspase-3/7 induction in CHO-K1 cells by small molecules, qHTS cell viability counter screen (AID 1346979); also: nearly all actives have a fitted effect of over 35% in size; also: potency is read from the fitted curve at half-maximal effect
Procedure, shortened: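 Cytotoxicity counter screen: CellTiter-Fluor added to compound-treated wild-type CHO-K1 cells at 16 h (37C, 5% CO2), fluorescence measured 1 h later; same wells as caspase-3/7 measurement.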

[10] = Caspase-3/7 induction in CHO-K1 cells by small molecules, qHTS assay (AID 1346980); also: nearly all actives have a fitted effect of over 15% in size; also: potency is read from the fitted curve at half-maximal effect
Procedure, shortened: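 Wild-type cells were seeded at 1,500 per well and settled 5 hr at 37 C, 5% CO2, then exposed to DMSO-dissolved compounds for 17 hr. Caspase-Glo 3/7 reagent was added, and luminescence was read after 30min at room temperature.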

[11] = Caspase-3/7 induction in HepG2 cells by small molecules, qHTS cell viability counter screen (AID 1346981); also: nearly all actives have a fitted effect of over 30% in size; also: potency is read from the fitted curve at half-maximal effect
Procedure, shortened: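 Wild-type HepG2 cells, 2,000/well, settled 5 hr at 37 C, 5% CO2 before compound addition. Viability read by CellTiter-Fluor fluorescence, reagent added after 16 hr compound exposure, then 1 hr at 37C, in the same wells as the caspase read.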

[12] = qHTS assay to identify small molecule agonists of the progesterone receptor (PR) signaling pathway - cell viability counter screen (AID 1346799; calls by dose curve; also: % is scaled to controls: 0 for no effect and ±100 for the full control effect; nearly all actives have a fitted effect of over 45% in size)
Procedure, shortened: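 Cytotoxicity measured by CellTiter-Glo luminescence (30 min, RT) in the same wells as the PR beta-lactamase agonist read. Those HEK293T cells had 16 h compound treatment at 37 C in 2% charcoal-stripped FBS medium.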

[13] = target: Nuclear receptor subfamily 1 group I member 2 (Homo sapiens) (UniProt O75469); test: Human pregnane X receptor (PXR) small molecule agonists, qHTS assay (AID 1346982); also: nearly all actives have a fitted effect of over 35% in size; also: potency is read from the fitted curve at half-maximal effect
Chain of Nuclear receptor subfamily 1 group I member 2 (Homo sapiens) (O75469 whole entry, looked up): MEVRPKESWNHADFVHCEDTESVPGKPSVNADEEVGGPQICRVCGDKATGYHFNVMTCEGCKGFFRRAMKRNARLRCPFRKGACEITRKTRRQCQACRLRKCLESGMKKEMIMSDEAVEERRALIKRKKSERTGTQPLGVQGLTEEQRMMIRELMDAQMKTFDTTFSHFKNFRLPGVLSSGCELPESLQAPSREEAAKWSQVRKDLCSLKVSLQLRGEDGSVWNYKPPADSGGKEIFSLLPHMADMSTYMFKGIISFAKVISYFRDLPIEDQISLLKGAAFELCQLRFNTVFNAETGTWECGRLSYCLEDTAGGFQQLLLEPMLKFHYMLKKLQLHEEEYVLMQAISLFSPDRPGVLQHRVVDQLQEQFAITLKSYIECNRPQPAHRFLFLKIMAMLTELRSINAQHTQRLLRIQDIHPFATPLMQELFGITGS
Procedure, shortened: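 PXR-Luc HepG2 reporter cells (CYP3A4-driven luciferase) in 5% charcoal-stripped FBS medium, plated 5 h before compound addition, then treated 24 h at 37C. Luciferase read by ONE-Glo luminescence after 30 min at room temperature.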

[14] = target: Cytochrome P450 2C19 (Homo sapiens) (UniProt P33261); test: Cytochrome P450 Family 2 Subfamily C Member 19 (CYP2C19) small molecule antagonists: luciferase reporter qHTS assay (AID 1671197); also: nearly all actives have a fitted effect of over 65% in size; also: potency is read from the fitted curve at half-maximal effect
Chain of Cytochrome P450 2C19 (Homo sapiens) (P33261 whole entry, looked up): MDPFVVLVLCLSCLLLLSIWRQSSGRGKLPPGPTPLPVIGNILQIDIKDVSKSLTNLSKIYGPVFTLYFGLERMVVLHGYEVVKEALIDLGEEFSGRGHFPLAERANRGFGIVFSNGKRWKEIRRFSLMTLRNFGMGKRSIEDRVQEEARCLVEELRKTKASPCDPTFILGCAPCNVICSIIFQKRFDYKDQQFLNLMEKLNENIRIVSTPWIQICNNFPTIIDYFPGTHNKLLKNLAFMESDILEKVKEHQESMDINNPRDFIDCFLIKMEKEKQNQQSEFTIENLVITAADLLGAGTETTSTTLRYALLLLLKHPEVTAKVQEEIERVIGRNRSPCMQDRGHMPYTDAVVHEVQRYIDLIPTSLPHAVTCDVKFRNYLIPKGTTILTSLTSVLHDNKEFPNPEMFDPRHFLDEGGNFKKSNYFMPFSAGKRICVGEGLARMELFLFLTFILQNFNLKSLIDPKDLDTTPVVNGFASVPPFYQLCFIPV
Procedure, shortened: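 Light output is proportional to CYP2C19 activity: proluciferin substrate is converted to luciferin, then detected by a luciferin detection reagent that also stops the 1 h, 37C NADPH-driven reaction. Ketoconazole serves as positive control.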

[15] = Human pregnane X receptor (PXR) small molecule agonists, qHTS cell viability counter screen (AID 1346977); also: nearly all actives have a fitted effect of over 50% in size; also: potency is read from the fitted curve at half-maximal effect
Procedure, shortened: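 Same-well viability read: CellTiter-Fluor added after 23 hr compound exposure, fluorescence measured 1 hr later. Cells were PXR-Luc HepG2 seeded at 2,000/well in 5% charcoal-stripped FBS medium, rested 5 hr before dosing at 37 C.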

[16] = target: Nuclear receptor subfamily 1 group I member 2 (Rattus norvegicus) (UniProt Q9R1A7); test: Rat pregnane X receptor (rPXR) activation by small molecules, qHTS assay (AID 1346983); conditions: rPXR luciferase reporter cells, One-Glo luminescence, 24 h; max activation: active compounds read high; also: % is scaled to controls: 0 for no effect and ±100 for the full control effect; nearly all actives have a fitted effect of over 20% in size
Chain of Nuclear receptor subfamily 1 group I member 2 (Rattus norvegicus) (Q9R1A7 whole entry, looked up): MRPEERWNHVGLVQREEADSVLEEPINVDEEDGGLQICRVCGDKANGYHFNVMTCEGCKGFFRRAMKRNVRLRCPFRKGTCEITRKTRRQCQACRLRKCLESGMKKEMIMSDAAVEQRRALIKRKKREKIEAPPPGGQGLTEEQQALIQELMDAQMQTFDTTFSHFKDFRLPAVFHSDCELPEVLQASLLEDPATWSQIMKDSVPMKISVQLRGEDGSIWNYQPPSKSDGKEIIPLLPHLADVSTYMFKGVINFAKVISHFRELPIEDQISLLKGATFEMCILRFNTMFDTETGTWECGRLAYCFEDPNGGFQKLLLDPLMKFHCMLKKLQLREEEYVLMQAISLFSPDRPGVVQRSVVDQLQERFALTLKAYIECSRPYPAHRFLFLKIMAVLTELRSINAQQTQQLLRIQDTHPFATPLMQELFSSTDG
Procedure, shortened: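 Cell-based rPXR luciferase reporter assay, 2,000 cells per well, rested 5hr at 37 C before compound addition in DMSO, then 24 hr at 37 C. One-Glo reagent was added and luminescence read after 30 min at room temperature.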

[17] = target: Nuclear receptor subfamily 1 group I member 2 (Homo sapiens) (UniProt O75469); test: CYP3A4 induction through human pregnane X receptor (PXR) by small molecules, qHTS assay (AID 1346984); also: % is scaled to controls: 0 for no effect and ±100 for the full control effect; nearly all actives have a fitted effect of over 40% in size
Procedure, shortened: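 DPX-2 HepG2 cells carrying a PXR response element and CYP3A4-promoter luciferase construct, treated with compounds 24 hr at 37C. Then P450-Glo CYP3A4 Luciferin-IPA substrate (3uM final) for 3 hr at 37C, One-Glo added, luminescence read.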

[18] = target: Cytochrome P450 2D6 (Homo sapiens) (UniProt P10635); test: Cytochrome P450 Family 2 Subfamily D Member 6 (CYP2D6) small molecule antagonists: luciferase reporter qHTS assay (AID 1671196); also: nearly all actives have a fitted effect of over 50% in size; also: potency is read from the fitted curve at half-maximal effect
Chain of Cytochrome P450 2D6 (Homo sapiens) (P10635 whole entry, looked up): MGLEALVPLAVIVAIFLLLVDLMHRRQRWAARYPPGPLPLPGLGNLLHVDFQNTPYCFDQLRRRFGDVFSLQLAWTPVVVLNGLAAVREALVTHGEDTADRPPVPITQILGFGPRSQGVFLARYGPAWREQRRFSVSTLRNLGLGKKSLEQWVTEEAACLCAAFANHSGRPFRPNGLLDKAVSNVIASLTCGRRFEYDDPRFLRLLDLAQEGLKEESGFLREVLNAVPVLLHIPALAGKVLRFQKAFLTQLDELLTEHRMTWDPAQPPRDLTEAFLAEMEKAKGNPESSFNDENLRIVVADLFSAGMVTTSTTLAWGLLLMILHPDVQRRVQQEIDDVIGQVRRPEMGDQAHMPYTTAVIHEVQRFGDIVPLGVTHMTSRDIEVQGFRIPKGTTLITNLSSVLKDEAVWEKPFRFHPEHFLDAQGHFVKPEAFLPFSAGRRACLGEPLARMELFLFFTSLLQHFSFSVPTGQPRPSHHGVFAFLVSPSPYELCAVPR
Procedure, shortened: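 Cell-free P450-Glo system: CYP2D6 with proluciferin substrate was pre-incubated with compound for 10 min, then reacted with NADPH regeneration for 1 h at room temperature. Luciferin product was detected after 20 min, and data were reported as relative luminescence units.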

[19] = target: Nuclear receptor subfamily 1 group I member 2 (Homo sapiens) (UniProt O75469); test: Human pregnane X receptor (PXR) activation by small molecules, qHTS assay (AID 1346985); also: potency is read from the fitted curve at half-maximal effect; nearly all actives have a fitted effect of over 40% in size
Procedure, shortened: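 DPX-2 cells (HepG2 co-transfected with a PXR response element and a CYP3A4-promoter luciferase construct) were seeded at 2,000 per well, rested 5 hr at 37C, then exposed to DMSO-dissolved compounds for 24 hr. Activation was read as luciferase luminescence.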

[20] = target: Progesterone receptor (Homo sapiens) (UniProt P06401); test: qHTS assay to identify small molecule agonists of the progesterone receptor (PR) signaling pathway (AID 1346784; calls by dose curve; also: % is scaled to controls: 0 for no effect and ±100 for the full control effect; nearly all actives have a fitted effect of over 30% in size)
Procedure, shortened: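 Agonist qHTS: compounds pinned onto 3,000 PR-UAS-bla HEK 293T cells per well in charcoal-stripped serum medium, 16hr at 37C, then beta-lactamase activity measured by LiveBLAzer FRET fluorescence after 2 hours at room temperature.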

CCC(C)O (stereo not given)
inactive: Potency [1] | Potency [2] | Potency [3] | outcome [4] | Potency [5] | outcome [6] | Potency [7] | Potency [8] | Potency [9] | Potency [10] | Potency [11]

CCCCCCCN
inactive: Potency [1] | Potency [2] | Potency [12] | Potency [3] | outcome [4] | Potency [5] | outcome [6] | Potency [7] | Potency [8] | Potency [9] | Potency [10] | Potency [11] | Potency [13] | Potency [14]

CCn1cc(C(=O)O)c(=O)c2cnc(N3CCNCC3)nc21
inactive: Potency [1] | Potency [2] | Potency [12] | Potency [3] | outcome [4] | Potency [5] | outcome [6] | Potency [7] | Potency [15] | Potency [8] | Potency [9] | Potency [10] | Potency [11] | Potency [13] | max activation [16] -1.76% | Potency [17] | Potency [18] | Potency [14]

COc1cc(C(=O)OCCCN2CCCN(CCCOC(=O)c3cc(OC)c(OC)c(OC)c3)CC2)cc(OC)c1OC
active: Potency [9] 23.7 µM | Potency [11] 26.6 µM | Potency [13] 29.8 µM
inactive: Potency [1] | Potency [2] | Potency [12] | Potency [3] | outcome [4] | Potency [5] | outcome [6] | Potency [7] | Potency [8] | Potency [10]

COc1cc2nc(Cl)nc(N)c2cc1OC
inactive: Potency [1] | Potency [2] | Potency [3] | outcome [4] | outcome [6] | Potency [7] | Potency [15] | Potency [8] | Potency [9] | Potency [10] | Potency [11] | Potency [13] | Potency [18] | Potency [14]

c1ccc(CNCCNCc2ccccc2)cc1
active: Potency [18] 0.776 µM
inactive: Potency [1] | Potency [2] | Potency [12] | Potency [3] | outcome [4] | Potency [5] | outcome [6] | Potency [7] | Potency [15] | Potency [8] | Potency [9] | Potency [10] | Potency [11] | Potency [13] | max activation [16] -3.63% | Potency [17]

O=C(NCC1CN(c2ccc(N3CCOCC3=O)cc2)C(=O)O1)c1ccc(Cl)s1 (stereo not given)
inactive: Potency [1] | Potency [2] | Potency [3] | outcome [4] | Potency [5] | outcome [6] | Potency [7] | Potency [8] | Potency [9] | Potency [10] | Potency [11] | Potency [13] | Potency [18] | Potency [14]

NCCCN1CCOCC1
inactive: Potency [1] | Potency [2] | Potency [12] | Potency [3] | outcome [4] | Potency [5] | outcome [6] | Potency [7] | Potency [15] | Potency [8] | Potency [9] | Potency [10] | Potency [11] | Potency [14]
active: Potency [18] 35.5 µM

COc1cccc(N(C)C(=S)Oc2ccc3c(c2)CCCC3)n1
active: Potency [1] 18.8 µM | Potency [19] 1.26 µM | Potency [14] 2.75 µM
inactive: Potency [2] | Potency [12] | Potency [3] | outcome [4] | Potency [5] | outcome [6] | Potency [7] | Potency [15] | Potency [8] | Potency [10] | Potency [11] | Potency [18]

CC(C)Nc1ccc(NC(C)C)c2c1C(=O)c1ccccc1C2=O
active: Potency [15] 14.2 µM | Potency [9] 25.3 µM | Potency [11] 16 µM | Potency [13] 1.27 µM
inactive: Potency [20] | outcome [4] | Potency [5] | Potency [8] | Potency [10] | Potency [18]

COc1ccc(S(=O)(=O)N2C(=O)[C@@](c3ccccc3OC)(N3C[C@H](O)C[C@H]3C(=O)N(C)C)c3cc(Cl)ccc32)c(OC)c1
inactive: Potency [3] | outcome [4] | outcome [6] | Potency [7]
active: Potency [1] 54.5 µM | Potency [9] 30.6 µM | Potency [10] 61.1 µM | Potency [11] 30.6 µM | Potency [13] 61.1 µM | Potency [14] 31.7 µM

Brc1c2ccccc2c(Br)c2ccccc12
active: Potency [5] 2.22 µM
inactive: activity change, negative = inhibition [1] 3.87% [at 8.39 µM] | activity change, negative = cytotoxicity [2] 3.37% [at 8.39 µM] | viability change, negative = cytotoxic [3] 16.5% [at 6.97 µM] | activity change, negative = cytotoxicity [4] -9.36% [at 6.97 µM] | activity, negative = inhibition [6] -1.3% [at 4.65 µM] | activation [7] 0.0356% [at 5.23 µM] | caspase activation [8] 0.0205% [at 8.39 µM] | activity change, negative = cytotoxicity [9] 14.3% [at 8.39 µM] | caspase-3/7 activation [10] -0.773% [at 8.39 µM] | activity change, negative = cytotoxicity [11] 5.61% [at 8.39 µM] | activation [13] 1.22% [at 8.39 µM] | activity change, negative = inhibition [18] 0.168% [at 10.5 µM] | activity change, negative = inhibition [14] -7.43% [at 10.5 µM]
